This is an account of results in PubChem BioAssay (EPA / NIEHS).

The structures appear in SMILES notation. The source made the active and inactive calls. Rule for the calls: active = hit-call score of the fitted dose curve at least 0.9, where 1 is the maximum; inactive = score below 0.9.

Read-out in the experiment: Monokine induced gamma interferon (MIG), CXCL9 (gene 4283)
Put plainly: BSK_SAg_MIG: BioMAP Diversity Plus: SAg Assay for Monokine induced gamma interferon (MIG) Biomarker Activity (AID 2283092). The following applies: primary human HUVEC with PBMC; actives raise or lower the signal. The protocol: BSK_SAg is a cell-based, multiplexed-readout assay that uses umbilical vein endothelium and peripheral blood mononuclear cells, a human vascular primary cell co-culture, with measurements taken at 24 hours after chemical dosing in a 96-well plate.BSK_SAg_MIG is an assay component measured in the BSK_SAg assay. It measures MIG antibody related to regulation of gene expression using ELISA technology.Data from the assay component BSK_SAg_MIG was analyzed into 1 assay endpoint. This assay endpoint, BSK_SAg_MIG, was analyzed with bidirectional fitting relative to DMSO as the negative control and baseline of activity. Using a type of binding reporter, gain or loss-of-signal activity can be used to understand changes in the signaling as they relate to the gene CXCL9. Furthermore, this assay endpoint can be referred to as a primary readout, because this assay has produced multiple assay endpoints where this one serves a signaling function. To generalize the intended target to other relatable targets, this assay endpoint is annotated to the cytokine intended target family, where the subfamily is chemotactic factor.
The levels of cell surface (or secreted, indicated by the prefix "s") biomarker endpoints were measured by ELISA. Overt cytotoxicity to cells in confluent adherent cultures (all systems other than the BT system) was assessed by measuring total protein levels using sulforhodamine B (SRB) staining in parallel cultures at the time of biomarker measurements, indicated as SRB endpoints. For proliferation assays for adherent cell types, individual cell types are cultured at sub-confluence and relative cell numbers quantified by SRB staining at time points optimized for each system (48 h: 3C and CASM3C systems; 72 h: BT and HDF3CGF systems; 96 h: SAg system). SRB was performed by staining cells with 0.1% SRB after fixation with 10% TCA and reading wells at 560 nm.Viability and proliferation of PBMC (T cells) was quantified by Alamar Blue reduction for the SAg and BT systems. For PBMC viability (referred to as PBMC Cytotoxicity within the assay endpoint names), cells were plated (75,000/well in a 96-well plate) and then chemical samples added for 1 h before addition of activators, SEB and TSST-1 (20 ng/mL final concentration each). Cells were incubated for 90 h. Then, Alamar Blue (20 uL/well) (Invitrogen, Cat DAL1100) was added for 6 h, and the plates were read with a fluorescence microplate reader at 546/580 nm (excitation/emission). For PBMC proliferation, cells were plated and activated as above but incubated for only 16 h prior to addition of Alamar Blue. Plates were read after 6 h.
For the compound `COC(=O)CCCC(=O)OC`, the result was inactive.
On the same count and under the same terms, the value for `CCCCC(CC)COC(=O)CCCCCCCC(=O)OCC(CC)CCCC` (stereo not given) was “inactive”; that for `CN(C)C(=O)NC1(c2ccccc2)CCN(CCC[C@]2(c3ccc(Cl)c(Cl)c3)CCCN(C(=O)c3ccccc3)C2)CC1` was “inactive”.
Same read-out and setting: the value for `O=C(O)c1[nH]n(-c2ccc(S(=O)(=O)O)cc2)c(=O)c1N=Nc1ccc(S(=O)(=O)O)cc1` was “inactive”; that for `CC1(C)C(=O)NC(=O)N1CO` was “inactive”.
Turning to `CN(C)C(=O)NC1(c2ccccc2)CCN(CC[C@@]2(c3ccc(F)c(F)c3)CN(C(=O)c3ccccc3)CCO2)CC1`, the result was inactive.
Still for that read-out and setting: with `CCc1cc(C2=C(C(=O)O)N(c3ccccc3C(F)(F)F)S(=O)(=O)c3ccccc32)cc2c1OCO2` the entry was “inactive”; with `CC(=O)[C@@]1(O)CC[C@H]2[C@@H]3CCC4=CC(=O)CC[C@]4(C)[C@H]3CC[C@@]21C`, “inactive”.
On the same count and under the same terms, the value for `Cc1occc(=O)c1O` was “inactive”.
Regarding `CC1=C(C)S(=O)(=O)CCS1(=O)=O`, the result was inactive.
Take `CC(=O)O[C@]1(C(C)=O)CC[C@H]2[C@@H]3C=C(Cl)C4=CC(=O)[C@@H]5C[C@@H]5[C@]4(C)[C@H]3CC[C@@]21C`: the outcome was inactive.
Regarding `CC(C)NCC(O)c1ccc(O)c(O)c1` (stereo not given), the outcome was inactive.
The same measure, in the same setting: the value for `CCC(C)N(C)C(=O)c1cc2ccccc2c(-c2ccccc2Cl)n1` (stereo not given) was “inactive”; that for `O=C(N[C@@H](c1ccccc1)[C@@H]1CCCCN1)c1cccc(C(F)(F)F)c1Cl` was “inactive”; that for `CC(=O)OC1CC(C)OC(C)O1` (stereo not given) was “inactive”.
The same measure, in the same setting: with `OCC(CO)n1cnc(-c2ccc(F)cc2)c1-c1ccnc(Oc2ccccc2)n1` the entry was “inactive”.
With `Cc1c(C)c2c(c(C)c1O)CCC(C)(COc1ccc(CC3SC(=O)NC3=O)cc1)O2` (stereo not given), the AC50 was 31.6 µM (active).
Consider `CC(N)=O`, for which the outcome was inactive.
The same measure, in the same setting: with `Oc1ccccc1O` the entry was “inactive”.
Same read-out and setting: with `CCCCCCCCCCCCCCCCO` the entry was “inactive”; with `NC(=Nc1ccccc1)Nc1ccccc1`, “inactive”.
On the same count and under the same terms, with `CN(C)CCCN(C)CCCN(C)C` the entry was “inactive”; with `CCCCCCCCCCCCCCOS(=O)(=O)O`, “inactive”; with `N[C@@H](Cc1c[nH]c2ccccc12)C(=O)O`, “inactive”.
With `C=CCc1ccc(OC)c(OC)c1`, the outcome was inactive.
Still for that read-out and setting: the value for `CC(=O)S[C@H](C(=O)N[C@H]1Cc2ccccc2[C@H]2CCC[C@@H](C(=O)O)N2C1=O)C(C)C` was “inactive”; that for `OCC(O)CO` was “inactive”; that for `CCOCCOCCO` was “inactive”.
Still for that read-out and setting: the value for `C/C=C/c1ccc(OC)cc1` was “inactive”; that for `Cc1ccc(C(C)(C)C)c(O)c1` was “inactive”.
The same measure, in the same setting: with `CCCCC(CC)COP(=O)(OCC(CC)CCCC)OCC(CC)CCCC` (stereo not given) the entry was “inactive”.
In the case of `CC(C)(O)c1ccc(CNC(=O)c2cccnc2Oc2ccc(F)cc2)cc1`, the result was inactive.
The same measure, in the same setting: with `C#CC(O)C(CC)CCCC` (stereo not given) the entry was “inactive”; with `O=C(O)c1cccnc1`, “inactive”.
Still for that read-out and setting: with `CCCC[C@H]1CN(CC2CCOCC2)C(=O)OC12CCN(C1(C)CCN(C(=O)c3c(C)ncnc3C)CC1)CC2` the entry was “inactive”; with `CC(=O)O`, “inactive”; with `CSc1ccc(Oc2ccc(S(N)(=O)=O)cc2CN(C)C)cc1C`, “inactive”.
On the same count and under the same terms, the value for `Oc1ccc(O)cc1` was “inactive”; that for `O=[Si]=O` was “inactive”.
Consider `CCCCC(CC)CO` (stereo not given), for which the outcome was inactive.
